Laboratory results reported in PubChem BioAssay (NCI).
About 83,000 compounds went through this panel and 20% of them were active in at least one assay; those are over-represented in the sample as a whole.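 Assay: single dose, 48 h. Readout: percent growth (0 = no net growth; negative = cell death). Active: <10.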 Values without a mark were called inactive. Active and inactive are the calls of the source.

test system: UO-31 renal; assay: NCI-60 one-dose screen, 48 h (100 = growth as untreated, 0 = no growth, -100 = all killed); details: 10 µM unless noted

Question: For NC1=CC(=O)C(=O)c2ccccc21, which growth is on record?
Answer: Its growth is 71.3%.

Question: NC(CC(=O)O)C(=O)OCc1ccccc1 (stereo not drawn) was tested. Which growth did it give?
Answer: Its growth is 71.8%.

Question: For Cc1ccn2c(-c3csc(Nc4cccc(O)c4)n3)c(C)nc2c1, which growth is on record?
Answer: The growth was 40.4%.

Question: Which growth does the source give for COc1ccc(C(=O)c2sc3nc(-c4ccccc4OC)ccc3c2N)cc1OC here?
Answer: Its growth is 53.4%.

Question: How did the growth turn out when Cc1nn(-c2nc3ccccc3[nH]2)c2c1C(c1ccc3c(c1)OCO3)CC(=O)N2 (stereo not drawn) was run?
Answer: Its growth is 22.7%.

Question: Which growth does the source give for COc1cnc2c(c1)C(=O)c1c-2n(CCCN2CCCC2)c(=O)c2cc([N+](=O)[O-])ccc12 here?
Answer: The growth was -96.3% (active).

Question: For Cc1cc(Nc2nc(N3CCOCC3)nc3ccccc23)n[nH]1, which growth is on record?
Answer: The growth was 35.4%.

Question: With O=c1c(/C=C/c2ccco2)nnc(SCCN2CCOCC2)n1/N=C/c1ccc([N+](=O)[O-])cc1 as the compound, how does the growth read?
Answer: The growth was 71.3%.

Question: Nc1nc2ccc(-c3nc4ccc5[nH]ncc5c4c4c3CCC4)cc2s1 was tested. Which growth did it give?
Answer: The growth was 14.7%.

Question: With COc1ccc(C(=O)c2sc3nc4c(cc3c2N)CCCC4)cc1OC as the compound, how does the growth read?
Answer: The growth was 55.7%.

Question: O=C1Nc2c(ccc(Cl)c2Cl)/C1=C/c1cc(Br)c(O)c(Br)c1 was tested. Which growth did it give?
Answer: The growth was 60.4%.

Question: Which growth does the source give for Cn1c2c(Cl)c(Cl)ccc2c2ccn3c(=O)c4ccccc4nc3c21 here?
Answer: Its growth is 70.1%.

Question: Which growth does the source give for C/C(=C(/c1ccc(O)cc1)c1ccc(Cl)cc1)c1ccccc1 here?
Answer: The growth was -100% (active).

Question: With Oc1ccc2c(=S)cc(-c3ccc(Br)cc3)oc2c1O as the compound, how does the growth read?
Answer: Its growth is 17.4%.

Question: How did the growth turn out when COc1cccc(-n2cc(-c3nc(Nc4cc(C)[nH]n4)c4ccccc4n3)nn2)c1 was run?
Answer: Its growth is 15.4%.

Question: Which growth does the source give for O=C([C@@H](COCc1ccccc1)N1C(=O)[C@@H](N2C(=O)OC[C@@H]2c2ccccc2)[C@H]1/C=C/c1ccccc1)N1CCC(CCN2CCCCC2)CC1 here?
Answer: Its growth is 69.3%.

Question: How did the growth turn out when COc1ccc(-c2cc(/C=C3\C(=O)Nc4ccc(Cl)cc43)[nH]n2)cc1 was run?
Answer: The growth was 64.4%.

Question: Which growth does the source give for CNC(=S)N/N=C/CSC/C=N/NC(=S)NC here?
Answer: The growth was 71.7%.

Question: With CCCCCCCCOC(=O)CC[C@@H](C)[C@H]1CC[C@H]2[C@@H]3[C@H](OC(=O)CCN)C[C@@H]4C[C@H](OC(=O)CCN)CC[C@]4(C)[C@H]3C[C@H](OC(=O)CCN)[C@]12C as the compound, how does the growth read?
Answer: The growth was 105%.

Question: How did the growth turn out when O=C1C=CC(=O)N1c1ccc(Cc2ccc(N3C(=O)C=CC3=O)cc2)cc1 was run?
Answer: Its growth is 81.9%.

Question: How did the growth turn out when N#CC1=C(N)Oc2c(ccc3ccccc23)C1c1cccs1 (stereo not drawn) was run?
Answer: The growth was 46.5%.

Question: For Cc1cc(Nc2nc(N3CCNCC3)nc3ccccc23)n[nH]1, which growth is on record?
Answer: Its growth is 64.3%.

Question: For COc1cc(/C=N/N(C)C)ccc1O, which growth is on record?
Answer: The growth was 89.1%.

Question: For CCN(CC)CC(O)CNc1c2ccc([N+](=O)[O-])cc2nc2cc(OC)c(OC)cc12 (stereo not drawn), which growth is on record?
Answer: The growth was 4.89% (active).

Question: Which growth does the source give for O=C1Nc2ccc(Br)cc2C12CC(c1ccccc1)=NN2 (stereo not drawn) here?
Answer: The growth was 48.4%.

Question: How did the growth turn out when O=C1C=CC(=O)c2c1nc1n2CCCC1 was run?
Answer: The growth was 91.1%.

Question: For Cc1cc(=O)oc2cc(Oc3nc(-c4cccs4)cn4c(-c5cccs5)cnc34)ccc12, which growth is on record?
Answer: The growth was 60.3%.

Question: COc1ccc(-c2nc(Nc3cc(C)[nH]n3)c3ccccc3n2)cc1 was tested. Which growth did it give?
Answer: Its growth is 41%.

Question: For O=C1Nc2ccccc2/C1=C/C(=N/c1nnc(-c2ccc(Cl)cc2)s1)c1ccccc1, which growth is on record?
Answer: Its growth is -69.2% (active).

Question: For Nc1cc2nc3ccccc3sc-2cc1=O, which growth is on record?
Answer: The growth was 42.8%.

Question: How did the growth turn out when Cc1csc2ccc(Cl)cc12 was run?
Answer: Its growth is 81.6%.

Question: Which growth does the source give for Cc1ccc(NC(=O)c2sc3nc4c(cc3c2N)C(=O)CCC4)cc1C here?
Answer: Its growth is 56.6%.

Question: Which growth does the source give for Cc1ccc2c(c1)n([O-])c1cc(Cl)ccc1[n+]2=O here?
Answer: Its growth is 88.9%.

Question: For CC(C)[C@@H]1CC[C@]2(C(=O)NCCCCN=C(N)N)CC[C@]3(C)[C@H](CC[C@@H]4[C@@]5(C)CCC(=O)C(C)(C)[C@@H]5CC[C@]43C)[C@@H]12, which growth is on record?
Answer: The growth was 82.6%.

Question: COC1C/C(=N\O)C2OC(c3ccccc3)OCC2O1 (stereo not drawn) was tested. Which growth did it give?
Answer: Its growth is 87.2%.

Question: With COc1cc(-c2c3sc(=O)[nH]c3nc3c2c(=O)[nH]n3C(C)C)cc2c1OCO2 as the compound, how does the growth read?
Answer: The growth was 96.8%.

Question: CCOC(=O)C(C#N)C1CCCCC1 (stereo not drawn) was tested. Which growth did it give?
Answer: Its growth is 91.1%.

Question: With Cc1cc(Nc2nc(-c3cccnc3)nc3ccccc23)n[nH]1 as the compound, how does the growth read?
Answer: Its growth is 60.4%.
